The list is not random: actives were taken first. Their share in the collection is about 18%.
TDP1 block = inhibitors of human tyrosyl-DNA phosphodiesterase TDP1; recombinant TDP1, AlphaScreen DNA substrate cleavage; actives 0.28% (n = 350,000); Potency, µM (top dose mostly 130 µM), without a hit: at the top dose activity change, negative = inhibition, most hits filed as inhibitors; AID 485290; note: potency is the fitted concentration of half-maximal effect; % is set by controls: 0 for no effect and ±100 for the full control effect; nearly all actives have a fitted effect of over 40% in size
Target sequence (Q9NUW8 whole entry, looked up): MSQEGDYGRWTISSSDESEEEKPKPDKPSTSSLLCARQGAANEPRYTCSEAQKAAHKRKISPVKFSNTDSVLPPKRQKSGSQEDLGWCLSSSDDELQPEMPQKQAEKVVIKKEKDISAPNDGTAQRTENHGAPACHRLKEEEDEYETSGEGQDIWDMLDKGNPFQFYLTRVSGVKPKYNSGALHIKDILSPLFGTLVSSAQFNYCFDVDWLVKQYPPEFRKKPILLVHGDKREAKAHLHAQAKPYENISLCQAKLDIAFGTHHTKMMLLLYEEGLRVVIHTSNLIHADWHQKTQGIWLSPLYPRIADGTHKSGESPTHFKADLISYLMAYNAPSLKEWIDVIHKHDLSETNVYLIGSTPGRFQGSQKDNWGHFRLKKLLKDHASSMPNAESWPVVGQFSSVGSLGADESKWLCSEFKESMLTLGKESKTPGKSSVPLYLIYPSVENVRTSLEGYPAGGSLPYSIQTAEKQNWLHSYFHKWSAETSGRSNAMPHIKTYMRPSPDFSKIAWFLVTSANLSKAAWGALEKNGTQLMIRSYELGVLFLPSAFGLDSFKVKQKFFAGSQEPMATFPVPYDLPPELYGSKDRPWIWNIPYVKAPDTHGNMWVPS
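Tdp1 1 nM final; 15 min RT w/ cpd; substrate 15 nM, 5 min; beads 10 ug/ml, 10 min; AlphaScreen read. Neg ctrl: no enzyme.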
TDP1 cell noCPT = qHTS for Inhibitors of human tyrosyl-DNA phosphodiesterase 1 (TDP1): qHTS in cells in absence of CPT; DT40 Tdp1-/- hTDP1 cells, no CPT, ATP luminescence, 48 h; Potency, µM (highest dose often 46.2 µM), for the others: at the highest dose activity change, negative = growth inhibition, most hits filed as inhibitors; actives 15% (n = 420,000); note: potency is the fitted concentration of half-maximal effect; % is set by controls: 0 for no effect and ±100 for the full control effect; nearly all actives have a fitted effect of over 55% in size
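Chicken DT40 Tdp1-/- cells complemented with human TDP1, screened without camptothecin (DMSO vehicle only), 400 cells/well. Compounds pin-transferred, cells incubated at 37 °C for at least 48 hr. Growth read as ATP-dependent luminescence (CellTiter-Glo, 30 min at RT).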
TGFb inhibitor = TGF-b pathway inhibition; HepG2 CAGA-GFP TGF-b/SMAD3 reporter, GFP fluorescence, 18 h; TGF-beta stimulated, 500 pg/mL final; Potency, µM (titrated, usually from 46.1 µM), for the others: at the top dose activity, negative = inhibition, actives largely listed as inhibitors; AID 588855; actives 1.2% (n = 410,000); note: potency is the fitted concentration of half-maximal effect; % is set by controls: 0 for no effect and ±100 for the full control effect; nearly all actives have a fitted effect of over 65% in size
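Per well, imaged GFP fluorescence of HEPG2 CAGA-GFP cells gives the signal; cells get compound, then TGF-beta (500 pg/mL final), 18 h at 37 degrees C; %Activity versus -TGF-beta and +DMSO controls.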
TDP1 cell CPT = growth inhibition of DT40 Tdp1-/-;hTDP1 cells with camptothecin (screen for TDP1 inhibitors) | Potency, µM (titrated, usually from 46.2 µM), for inactives: at the highest dose activity change, negative = growth inhibition, usual class: inhibitors | chicken DT40 Tdp1-/-;hTDP1 cells + 20 nM CPT, ATP luminescence, 48 h | actives 12% (n = 420,000); note: potency is the fitted concentration of half-maximal effect; % is set by controls: 0 for no effect and ±100 for the full control effect; nearly all actives have a fitted effect of over 55% in size
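Chicken DT40 Tdp1-/- cells complemented with human TDP1, 400 cells/well, exposed to compounds plus 20 nM camptothecin for at least 48 h at 37 C; viability read as ATP content by CellTiter-Glo luminescence.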
HepG2 tox = kills HepG2 cells in TGF-b inhibitor counter-screen. HepG2 CAGA-GFP viability, ATP luminescence, 18 h. Potency, µM (doses to about 46.1 µM), for the others: top-dose activity change, negative = cytotoxicity, most hits filed as cytotoxic. actives 0.76% (n = 410,000); note: potency is the fitted concentration of half-maximal effect
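CellTiter-Glo luminescence gave cytotoxicity after 18 hours at 37 degrees C. The cells were HepG2 CAGA-GFP in 1% FBS DMEM, stimulated with 500 pg/mL TGF-beta after compound addition. %Activity was normalised to no-cell wells (complete cell-killing) and DMSO (no toxicity), and curves were fitted and classified.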
IL1B secr inh = inhibitors of inflammasome signaling (IL-1 beta secretion). THP-1 LPS/ATP IL-1B secretion, AlphaLISA, 16 h; active compounds read low. activity change, % at 57.5 µM. actives 4.7% (n = 360,000); in the data active = activity change below about -50%; inconclusive = mostly about -30% to -49%; note: % is set by controls: 0 for no effect and ±100 for the full control effect
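Secreted IL-1B measured by AlphaLISA bead assay after 16 h compound exposure of THP-1 cells; compounds (final up to 57.5 uM) added 1 h before LPS (250 ng/mL) and ATP (1.25 mM) stimulation; lower signal means less secretion.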
* marks the source's active call; other numbers are inactive results; [ ] = another dose, or the depositor's remark. Unless noted, calls come from the whole dose curve; as a rule, active = well fitted curve in the direction sought with a large enough effect; inconclusive = small, poorly fitted or top-dose-only effect, or another doubt; inactive = no such curve, though single readings can be large; an effect the other way counts as inactive or inconclusive.

What do the screens show for `O=C(NCc1cc(C(F)(F)F)cc(C(F)(F)F)c1)C1CC(c2ccc(C(F)(F)F)cc2)=NO1` (configuration not stated)?
TDP1 cell noCPT: inconclusive; TGFb inhibitor: -8%; TDP1 cell CPT: inconclusive; HepG2 tox: -28%; IL1B secr inh: inconclusive

Results for CCOc1ccc(-n2c(=O)c3c(C)c(C)sc3n(Cc3ccccc3C)c2=O)cc1 ?
TDP1 block: 5%; TDP1 cell noCPT: 4%; TGFb inhibitor: 6%; TDP1 cell CPT: -7%; HepG2 tox: 0%

What do the screens show for `Cc1cc(Cl)ccc1OCCCC(=O)NNC(=O)c1ccncc1`?
TDP1 block: 0%; TDP1 cell noCPT: 3%; TGFb inhibitor: 3%; TDP1 cell CPT: -5%; HepG2 tox: -4%; IL1B secr inh: -15

How did Cc1ccc(C)c(N2CCN(C(=O)Cn3nc(Cc4cccnc4)c4ccccc4c3=O)CC2)c1 do in these assays?
TDP1 block: 4%; TDP1 cell noCPT: 23µM*; TGFb inhibitor: inconclusive; TDP1 cell CPT: inconclusive; HepG2 tox: -38%

What do the screens show for `CCCN(CCC)S(=O)(=O)c1cccc(-c2csc(C)n2)c1`?
TDP1 cell noCPT: 18µM*; TGFb inhibitor: -25%; TDP1 cell CPT: inconclusive; HepG2 tox: -29%; IL1B secr inh: -55*

How did O=C(NCc1ccc(Cl)cc1)c1ccc2c(c1)N(Cc1ccccc1F)C(=O)c1ccccc1S2=O (configuration not stated) do in these assays?
TDP1 block: 8%; TDP1 cell noCPT: inconclusive; TGFb inhibitor: -19%; TDP1 cell CPT: inconclusive; HepG2 tox: 0%

How did COC(=O)c1cc(S(=O)(=O)NC2CCC(C)CC2)cn1C (configuration not stated) do in these assays?
TDP1 block: 3%; TDP1 cell noCPT: 10%; TGFb inhibitor: -9%; TDP1 cell CPT: -21%; HepG2 tox: 5%; IL1B secr inh: 20

Results for COc1ccc(O)c(/C=N/n2c(-c3ccco3)csc2=Nc2cccnc2)c1 ?
TDP1 block: 7%; TDP1 cell noCPT: inconclusive; TGFb inhibitor: inconclusive; TDP1 cell CPT: -27%; HepG2 tox: -39%; IL1B secr inh: 0

What do the screens show for `Fc1ccccc1/C=C1\CCCC2=C1NC(=S)NC2c1ccccc1F` (configuration not stated)?
TDP1 block: 8%; TDP1 cell noCPT: inconclusive; TGFb inhibitor: inconclusive; TDP1 cell CPT: inconclusive; HepG2 tox: -31%; IL1B secr inh: -5

What do the screens show for `Cc1c(C(=O)Nc2ccc(Cl)cc2)c2ccccn2c1CCc1ccncc1`?
TDP1 block: 3%; TDP1 cell noCPT: inconclusive; TGFb inhibitor: -29%; TDP1 cell CPT: inconclusive; HepG2 tox: -20%; IL1B secr inh: -59*

How did O=C(Nc1cc(S(=O)(=O)N2CCOCC2)ccc1-n1cncn1)c1ccc(Cl)cc1 do in these assays?
TDP1 block: 4%; TDP1 cell noCPT: 29µM*; TGFb inhibitor: -5%; TDP1 cell CPT: inconclusive; HepG2 tox: 0%; IL1B secr inh: inconclusive

How did COC(=O)C1CCCCN1Cc1nc(N(C)C)c2ccccc2n1 (configuration not stated) do in these assays?
TDP1 cell noCPT: -14%; TDP1 cell CPT: 5%[9.04 µM]

Results for COc1ccccc1-c1oc2ccccc2c(=O)c1OC ?
TDP1 block: -9%[56.1 µM]; TDP1 cell noCPT: inconclusive; TDP1 cell CPT: 6.7µM*

What do the screens show for `CC1(C)N=C(c2ccc(F)cc2)C(=O)N1CC(=O)Nc1ccccc1Cl`?
TDP1 block: 3%; TDP1 cell noCPT: 16µM*; TDP1 cell CPT: inconclusive; HepG2 tox: -2%

Screening results deposited in PubChem by National Center for Advancing Translational Sciences (NCATS).
